# PLK1 PBD block: blocks phosphopeptide binding to human PLK1 polo-box domain; P53350; Plk1 PBD binding of FITC phosphopeptide, fluorescence polarization; Potency, µM, for inactives: max response, negative = inhibition, most hits filed as inhibitors; actives 2.8% (n = 360,000); AID 720504; further: series mostly up to about 57 µM; on the % scale 0 is the no-effect control and ±100 the full control effect; nearly all actives have a fitted effect of over 65% in size
# HP1b binding inh: blocks HP1-beta chromodomain binding to methylated histone tails; P83916; AlphaScreen HP1-beta / biotin-H3K9me3 peptide binding; Potency, µM (highest dose often 114 µM), for inactives: at the highest dose activity change, negative = inhibition, usual class: inhibitors; actives 0.56% (n = 390,000); further: nearly all actives have a fitted effect of over 70% in size
#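 Compound inhibition of the preformed complex between 50 nM HP1-beta and 50 nM biotinylated H3K9me3 peptide was read by AlphaScreen. Buffer was PBS pH 7.4 with 0.01% Tween-20. Incubations ran 30 min at room temperature, with 10 ug/mL donor/acceptor beads.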
# JMJD2A Tudor inh: inhibitors of human JMJD2A Tudor domain; O75164; AlphaScreen JMJD2A-Tudor / H3K4me3 peptide binding; Potency, µM (titrated, usually from 114 µM), without a hit: at the top dose activity change, negative = inhibition, usual class: inhibitors; actives 4.4% (n = 390,000); AID 504339; further: on the % scale 0 is the no-effect control and ±100 the full control effect; nearly all actives have a fitted effect of over 50% in size
# Target sequence (O75164 whole entry, looked up, the tested form may be a part): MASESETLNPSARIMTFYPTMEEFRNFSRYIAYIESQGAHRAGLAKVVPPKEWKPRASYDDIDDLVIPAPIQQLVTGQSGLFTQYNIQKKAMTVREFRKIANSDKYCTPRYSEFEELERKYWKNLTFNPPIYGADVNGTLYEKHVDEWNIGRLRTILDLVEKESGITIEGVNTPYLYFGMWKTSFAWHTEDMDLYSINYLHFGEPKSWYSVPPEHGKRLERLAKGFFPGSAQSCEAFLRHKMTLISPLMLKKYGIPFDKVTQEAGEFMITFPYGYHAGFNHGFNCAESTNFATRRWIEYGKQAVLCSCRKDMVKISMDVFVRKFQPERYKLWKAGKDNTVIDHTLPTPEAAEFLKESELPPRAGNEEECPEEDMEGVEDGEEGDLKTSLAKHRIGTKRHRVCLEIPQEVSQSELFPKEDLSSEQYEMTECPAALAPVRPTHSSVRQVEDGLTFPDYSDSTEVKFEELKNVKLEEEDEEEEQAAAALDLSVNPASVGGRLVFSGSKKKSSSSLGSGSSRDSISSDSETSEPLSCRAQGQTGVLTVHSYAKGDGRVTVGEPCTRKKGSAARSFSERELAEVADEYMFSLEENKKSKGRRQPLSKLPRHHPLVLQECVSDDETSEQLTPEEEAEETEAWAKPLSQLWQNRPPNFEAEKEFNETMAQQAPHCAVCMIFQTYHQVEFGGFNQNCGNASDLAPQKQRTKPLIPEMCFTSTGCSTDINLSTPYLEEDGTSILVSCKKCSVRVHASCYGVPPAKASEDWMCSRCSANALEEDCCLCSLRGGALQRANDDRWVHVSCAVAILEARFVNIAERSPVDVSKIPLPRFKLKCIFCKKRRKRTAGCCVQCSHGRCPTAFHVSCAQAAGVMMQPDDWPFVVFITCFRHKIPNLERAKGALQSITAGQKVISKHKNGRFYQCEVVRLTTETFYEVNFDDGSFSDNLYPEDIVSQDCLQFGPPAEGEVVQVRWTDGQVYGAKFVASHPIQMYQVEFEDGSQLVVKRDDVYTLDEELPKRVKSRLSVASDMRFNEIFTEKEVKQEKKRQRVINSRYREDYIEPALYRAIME
# G9a block: blocks human histone lysine methyltransferase G9a; Q96KQ7; G9a H3K9 monomethylation, AlphaScreen, 2 h; Potency, µM (top dose mostly 102 µM), for the others: top-dose activity, negative = inhibition, most hits filed as inhibitors; actives 8.8% (n = 350,000); further: on the % scale 0 is the no-effect control and ±100 the full control effect; nearly all actives have a fitted effect of over 75% in size
#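 G9a (20 nM) preincubated 15 min RT with compounds, then 500 nM biotinylated H3K9 peptide and 20 uM SAM added; 2 h RT reaction. Monomethyl-H3K9 product detected by AlphaScreen with anti-H3K9me1 antibody, streptavidin donor and anti-rabbit IgG acceptor beads.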
# Sfp PPTase inh: blocks B. subtilis Sfp PPTase activity | AID 1490 | actives 3.5% (n = 310,000) | Q9F4F7 | Potency, µM, without a hit: largest response in the series, negative = inhibition, most hits filed as inhibitors | Biochemical Sfp PPTase activity, qHTS;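 further: the enzyme is Sfp with the accession as filed and its product quenches rhodamine fluorescence; 0% = enzyme reaction without inhibitor and -100% = no enzyme wells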
#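 Fluorescence-quenching assay with 15 nM Sfp, 5 uM rhodamine-CoA and 12.5 uM BHQ-2-labelled ybbR peptide in pH 7.6 Hepes/MgCl2 buffer. Enzyme was pre-incubated with compound for 15 min at room temperature. Rate was taken from the 30-min fluorescence change (525/598 nm).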
# BAZ2B inh: BAZ2B (human) inhibition. Q9UIF8. AlphaScreen BAZ2B-H3K14Ac peptide displacement. Potency, µM (series often up to 114 µM), inactives show top-dose activity change, negative = inhibition, actives largely listed as inhibitors. actives 4.4% (n = 360,000); further: on the % scale 0 is the no-effect control and ±100 the full control effect; nearly all actives have a fitted effect of over 60% in size
#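 Complex of BAZ2B and biotin-H3K14Ac (50 nM apiece) forms over 30 min at RT, then faces library compounds up to 110 uM for another 30 min; AlphaScreen beads added, 20 min dark incubation, luminescence read.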
# Active calls of the source: *; ? = inconclusive; · = no result given; [ ] = dose if it differs, or a comment. An excerpt weighted towards active compounds, which were near 12% of everything screened. The call rests on the fitted dose curve; in most records, active means well fitted curve in the direction sought with a large enough effect; inconclusive means small, poorly fitted or top-dose-only effect, or another doubt; inactive means no such curve, though single readings can be large; an effect the other way counts as inactive or inconclusive. Potency means the concentration at half of the fitted maximal effect.
SMILES,PLK1 PBD block,HP1b binding inh,JMJD2A Tudor inh,G9a block,Sfp PPTase inh,BAZ2B inh
N#Cc1c(-c2ccccc2)cc(-c2ccccc2)nc1SCC(O)CS(=O)(=O)Cc1ccccc1 (centres undefined),·,-16.8%,-25.5%,4.47µM*,·,-13.7%
O=S(=O)(c1ccccc1)N1CCN(c2nccc(-c3cccs3)n2)CC1,·,·,-5.4%,·,·,·
O=C(CSc1n[nH]c(-c2cccnc2)n1)OC1CCCCC1,11.9µM*,-8.8%,22.4µM*,-2.2%,7.0%,-20.7%
CCOC(=O)N1CCN(C(=O)CCC2CCCC2)CC1,2.1%,15.2%,0.7%,-1.9%,13.5%,-14.0%
COc1ccc(CCNC(=O)c2ccc3c(c2)N(Cc2ccc(Cl)cc2)C(=O)c2ccccc2S3)cc1OC,·,-3.9%,-22.6%,3.5%[59 µM],·,-24.0%
COC(=O)c1cccc(NC(=O)c2nsc3ccccc23)c1,·,31.3%,-2.3%,4.47µM*,·,18.8%
CCC(=O)N(CCC(c1ccc(C)cc1)c1ccco1)Cc1ccco1 (centres undefined),-26.4%,-8.8%,?,?,?,50.1µM*
CN(C(=O)c1cc(Cl)c2c(c1)OCCO2)c1c(N)n(Cc2ccccc2)c(=O)[nH]c1=O,-0.6%,60.8%,-3.4%,-49.8%,·,4.8%
O=C1/C(=C/c2ccco2)SC(=S)N1C1CCS(=O)(=O)C1 (centres undefined),-13.7%,-14.8%,?,44.7µM*,17.0%,50.1µM*
CCOCCN1CCN(C2c3ccccc3CSc3ccccc32)CC1 (centres undefined),-4.4%,?,12.6µM*,·,·,·
COC(=O)C1SCC2C(=O)N(Cc3ccc(Cl)c(Cl)c3)CC(=O)N21 (centres undefined),18.9µM*,9.8%,?,-26.3%,0.7%,-14.0%
CCCCc1cc(=O)oc2cc(C)cc(OCC(=O)Nc3ccccn3)c12,-3.2%,23.5%,-1.4%,12.4%,4.4%,-10.2%
O=C(CSCc1ccc(C(=O)O)cc1)Nc1ccccc1,-1.1%,40.4%,-0.7%,11.4%,3.3%,0.0%
CCN(CC(=O)Nc1c(F)cccc1F)C(=O)Cc1ccc2c(c1)CCC2,16.8µM*,?,-8.9%,10µM*,·,-5.5%
COc1ccccc1C(=O)NNc1ncc(C)s1,?,32.6%,-18.6%,39.8µM*,39.8µM*,-31.2%
COc1ccc(-c2csc3ncnc(N4CCN(Cc5ccccc5)CC4)c23)cc1,-0.2%,12.9%,-26.0%,-16.8%,-14.7%,?
C=CCn1c(O)c(N=NC(=O)OCC)c2ccccc21,-12.1%,17.5%,-17.6%,11.6%[59 µM],1.6%,-27.4%
O=C(NNC(=O)c1csc(N2CCOCC2)n1)c1cccnc1,-6.1%,34.0%,?,-22.2%[2.33 µM],·,-5.2%
O=C(c1cccnc1)N1C2C=CC(C2)C1(C(F)(F)F)C(F)(F)F (centres undefined),-15.9%,-17.7%,70.8µM*,-5.8%[59 µM],5.0%,?
CN(CC(=O)Nc1cccc(Cl)c1)S(=O)(=O)/C=C/c1ccccc1,-3.4%,·,·,·,·,·
Cc1ccc2c(c1)c(N=Nc1cccc(C(=O)O)c1)c(O)n2C,-19.5%,-5.5%,-12.4%,35.5µM*,12.6%,?
COc1ccc(NC(=O)c2sc3nc(N4CCOCC4)c4c(c3c2N)CCCC4)cc1,2.9%,·,·,·,·,·
CCCn1nc(C(=O)OCC(=O)Nc2ncc(Cl)c(C)c2Cl)c2ccccc2c1=O,-18.6%,-0.8%,-14.5%,?,6.3%,-16.6%
COc1ccc(N2CC(C(=O)Nc3nnc(SCc4cccnc4)s3)CC2=O)cc1 (centres undefined),-19.2%,30.9%,-13.1%,50.1µM*,-14.7%,-13.5%
CC(C)Sc1nnc([C@H](Cc2c[nH]c3ccccc23)NC(=O)OC(C)(C)C)o1,-2.6%,9.5%,?,?,-1.8%,-34.4%
SMILES,PLK1 PBD block,HP1b binding inh,JMJD2A Tudor inh,G9a block,Sfp PPTase inh,BAZ2B inh
O=C(C1=C[C@@H](c2csc3ccccc23)C[C@@H](OCCCCO)O1)N1CCN(Cc2ccc3c(c2)OCO3)CC1,3.5%,-7.1%,?,?,1.3%,?
COc1ccc(/C=C/C2=CC(C)(C)NC(=S)N2)cc1OC,-27.3%,15.7%,-35.5%,44.7µM*,13.3%,·
CSc1ccccc1C(=O)C1CCCN(C(=O)c2cncs2)C1 (centres undefined),13.4µM*,17.4%,20µM*,-18.7%,10.7%,-17.4%
NC(=S)n1[nH]c(-c2ccc([N+](=O)[O-])cc2)c(N=Nc2cccc([N+](=O)[O-])c2)c1=O,21.2µM*,?,44.7µM*,11.2µM*,-41.4%,39.8µM*
CCCCOc1nnc(-c2ccc(OCC)cc2)c2ccccc12,·,109.3%,80.6%,7.5%[59 µM],·,17.0%
CC(=O)OC[C@@H]1CN(Cc2ccccc2)C[C@H](n2cnc3c(N(C)C(C)C)ncnc32)O1,-8.4%,·,·,·,·,·
CSCCOC(=O)COc1ccc(/C=N/NC(=O)c2nn(C)cc2Cl)cc1,-0.5%,25.6%,-0.7%,39.8µM*,4.0%,-5.2%
c1cncc(CSc2ccc(-c3ccc4c(c3)OCO4)nn2)c1,-12.5%,35.4%,-13.0%,50.1µM*,-14.3%,·
Cc1cccc2c(=O)oc(-c3ccccc3Cl)nc12,-14.6%,44.1%,-2.7%,11.4%[0.501 µM],4.8%,-3.6%
CN(C)S(=O)(=O)c1cc(NC(=O)COC(=O)/C=C/c2ccco2)ccc1Cl,-27.3%,?,56.2µM*,?,?,?
COc1ccccc1NC(=O)C1=C(C)NC(SCC(=O)c2ccccc2)=C(C#N)C1c1ccco1 (centres undefined),?,10.8%,17.8%[11.4 µM],?,?,-1.1%
CC1=C(C(=O)Nc2ccccc2)C2(CCCCC2)C(C#N)=C(S)N1,?,2.0%,-33.6%,7.94µM*,31.6µM*,-32.0%
C/C(N)=C(/C#N)C(=O)COC(=O)c1ccc(C#N)cc1,-11.2%,22.5%,-18.2%,22.4µM*,9.6%,?
CC(=O)c1cccc(NC(=O)c2ccc(Cl)c(S(=O)(=O)N3CCOCC3)c2)c1,·,21.1%,-9.8%,3.4%[59 µM],·,-1.0%
COc1cc(-c2noc(-c3ccc(NC4CCCC4)c([N+](=O)[O-])c3)n2)cc(OC)c1OC,·,43.9%,-1.3%,-50.0%[59 µM],·,-3.2%
Cc1nc2nc[nH]n2c(=O)c1NS(=O)(=O)c1ccc(Br)cc1,·,22.2%,-15.1%,3.7%[59 µM],·,-1.3%
N#Cc1c(-c2ccccc2)nc(SCc2nc(N)nc(N3CCCCC3)n2)[nH]c1=O,2.99µM*,?,?,2.3%[12.7 µM],13.5%,-5.9%
Cc1ccc(-c2nc(N=Nc3ccc(O)cc3)n[nH]2)cc1,3.1%,-27.6%,?,50.1µM*,4.8%,?
Cc1ccc(N2CCN(S(=O)(=O)c3nnc(NC(=O)c4cccc(F)c4)s3)CC2)cc1,·,34.6%,-12.2%,-18.9%[59 µM],·,-34.2%
COc1ccc2c3c(cccc13)C(=O)N(O)C2=O,-24.7%,19.5%,-12.9%,-48.6%[59 µM],-5.9%,-29.6%

# Assay outcomes from PubChem.
